Experimental data reported in PubChem BioAssay (Tox21).
“And” between values parts separate entries of the source, which are not always exact repeats. Equal values may be shown once. Unmarked numbers belong to inactive results. Inconclusive results are not listed. A call without a number means that no potency is given here. The source made the active and inactive calls. The call rests on the fitted dose curve.

Legend:
[1] = biological target: Acetylcholinesterase (Homo sapiens) (UniProt P22303); assay: Acetylcholinesterase (AChE) small molecule antagonists: colormetric cell-based qHTS assay (AID 1347395); further: nearly all actives have a fitted effect of over 30% in size; further: potency means the concentration at half of the fitted maximal effect
Outline: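 Colorimetric readout: DTNB quantifies thiocholine from acetylthiocholine hydrolysed by endogenous AChE of SH-SY5Y cells (2,000/well, plated overnight). Compound pretreatment 30 min, substrate incubation 90 min, both 37 C.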

[2] = biological target: Acetylcholinesterase (Homo sapiens) (UniProt P22303); assay: Acetylcholinesterase (AChE) small molecule antagonists: enzyme-based qHTS assay (AID 1347397); details: Potency: AChE enzyme activity inhibition; outcome: AChE enzyme activity inhibition; further: nearly all actives have a fitted effect of over 55% in size; further: potency means the concentration at half of the fitted maximal effect
Outline: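 rhAChE 50 mU/mL (dispensed) + cpd or DMSO, 30 min RT; add DTNB/acetylthiocholine cocktail, 10 min RT; colorimetric thiocholine readout. qHTS, 1536-well format.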

[3] = biological target: Acetylcholinesterase (Homo sapiens) (UniProt P22303); assay: Acetylcholinesterase (AChE) small molecule antagonists: fluorescence cell-based qHTS assay (AID 1347398); details: Potency: AChE activity; outcome: AChE activity; further: nearly all actives have a fitted effect of over 50% in size; further: potency means the concentration at half of the fitted maximal effect
Outline: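 Read-out is Thiolite Green fluorescence at Ex/Em = 490/520 nm, formed by reaction with thiocholine released when cellular AChE in SH-SY5Y cells hydrolyzes acetylthiocholine. Compounds were preincubated 30 min at 37 C before substrate.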

[4] = biological target: Acetylcholinesterase (Homo sapiens) (UniProt P22303); assay: Acetylcholinesterase (AChE) small molecule antagonists: enzyme-based qHTS assay with human liver microsomes (AID 1347399); details: Potency: qHTS inhibition; outcome: qHTS inhibition; further: nearly all actives have a fitted effect of over 60% in size
Outline: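 Recombinant human AChE (50 mU/mL in the enzyme mix) and human liver microsomes (0.25 mg/mL final) were preincubated with compound and NADPH (0.25 mg/mL final) for 30 min at 37 C. Acetylthiocholine/DTNB was then added; thiocholine was read colorimetrically after 10 min at room temperature.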

Acetylcholinesterase (Homo sapiens), sequence (P22303 whole entry, looked up): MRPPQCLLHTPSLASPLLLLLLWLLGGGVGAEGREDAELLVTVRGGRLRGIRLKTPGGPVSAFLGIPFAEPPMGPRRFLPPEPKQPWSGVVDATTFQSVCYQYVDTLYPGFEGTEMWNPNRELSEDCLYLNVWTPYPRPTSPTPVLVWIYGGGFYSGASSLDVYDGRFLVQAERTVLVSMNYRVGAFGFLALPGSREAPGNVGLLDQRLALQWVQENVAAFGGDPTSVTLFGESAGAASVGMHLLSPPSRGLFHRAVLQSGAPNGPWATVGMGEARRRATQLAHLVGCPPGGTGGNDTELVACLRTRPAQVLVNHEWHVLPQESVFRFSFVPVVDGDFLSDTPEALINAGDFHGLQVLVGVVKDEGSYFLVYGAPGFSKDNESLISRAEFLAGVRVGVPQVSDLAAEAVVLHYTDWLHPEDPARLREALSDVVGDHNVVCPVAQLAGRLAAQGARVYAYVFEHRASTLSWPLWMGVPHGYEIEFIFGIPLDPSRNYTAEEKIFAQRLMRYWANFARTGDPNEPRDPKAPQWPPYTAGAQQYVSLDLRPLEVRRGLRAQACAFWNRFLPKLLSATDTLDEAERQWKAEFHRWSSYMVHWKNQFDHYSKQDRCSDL

O=C(Oc1ccccc1)c1ccc(O)cc1
Potency [1]: inactive | Potency [2]: inactive | Potency [3]: inactive | Potency [4]: inactive

C=C(C)C1CC=C(C)CC1 (stereo not given)
Potency [1]: inactive | Potency [2]: inactive | Potency [3]: inactive | Potency [4]: inactive

C=CC(=O)CCCCC
Potency [1]: inactive | Potency [2]: inactive | Potency [3]: inactive | Potency [4]: inactive

CCCCC(CC)COCCC#N (stereo not given)
Potency [1]: inactive | Potency [2]: inactive | Potency [3]: inactive | Potency [4]: inactive

CCCCCCCCCCCCc1ccccc1
Potency [1]: inactive | Potency [2]: inactive | Potency [3]: inactive | Potency [4]: inactive

CC(=O)OC(C)c1ccccc1 (stereo not given)
Potency [1]: inactive | Potency [2]: inactive | Potency [3]: inactive | Potency [4]: inactive

CC(C)C(=O)OCCOc1ccccc1
Potency [1]: inactive | Potency [2]: inactive | Potency [3]: inactive | Potency [4]: inactive

CCCC/C=C/CCCCO
Potency [1]: inactive | Potency [2]: inactive | Potency [3]: inactive | Potency [4]: inactive

Cc1c(C(=O)O)c(O)cc2c1C(=O)c1c(O)c([C@@H]3O[C@H](CO)[C@@H](O)[C@H](O)[C@H]3O)c(O)c(O)c1C2=O
Potency [1]: inactive | Potency [2]: inactive | Potency [3]: inactive | Potency [4]: inactive

C#C[C@]1(O)CC[C@H]2[C@@H]3CCC4=Cc5oncc5C[C@]4(C)[C@H]3CC[C@@]21C
Potency [1]: inactive | Potency [2]: inactive | Potency [3]: inactive | Potency [4]: inactive

CC(C)CC(C)(C)C
Potency [1]: inactive | Potency [2]: inactive | Potency [3]: inactive | Potency [4]: inactive

C=C[C@H]1CN2CC[C@H]1C[C@H]2[C@H](O)c1ccnc2ccc(OC)cc12
Potency [1]: inactive | Potency [2]: inactive | Potency [3]: inactive | Potency [4]: inactive

CCCCCC=O
Potency [1]: inactive | Potency [2]: inactive | Potency [3]: inactive | Potency [4]: inactive

CC(C)C(=O)Nc1ccc([N+](=O)[O-])c(C(F)(F)F)c1
Potency [1]: inactive | Potency [2]: inactive | Potency [3]: inactive | Potency [4]: inactive

Cc1cccc(C(=O)O)c1
Potency [1]: inactive | Potency [2]: inactive | Potency [3]: inactive | Potency [4]: inactive

CC(C)[C@@H]1CC[C@@H](C)CC1=O
Potency [1]: inactive | Potency [2]: inactive | Potency [3]: inactive | Potency [4]: inactive

CCCCN(CCO)CCCC
Potency [1]: inactive | Potency [2]: inactive | Potency [3]: inactive | Potency [4]: inactive

CCn1cc(C(=O)O)c(=O)c2cc(F)c(N3CCNCC3)cc21
Potency [1]: inactive | Potency [2]: inactive | Potency [3]: inactive | Potency [4]: inactive

COc1ccc2c(c1)c(CC(=O)OC/C=C(\C)CC/C=C(\C)CCC=C(C)C)c(C)n2C(=O)c1ccc(Cl)cc1
Potency [1]: inactive | Potency [2]: inactive | Potency [3]: inactive | Potency [4]: inactive

COC(=O)C1=C(C)NC(C)=C(C(=O)OCC(C)C)C1c1ccccc1[N+](=O)[O-] (stereo not given)
Potency [1]: inactive | Potency [2]: inactive | Potency [3]: inactive | Potency [4]: inactive

O=C(c1ccc(O)cc1)c1ccc(O)cc1O
Potency [1]: inactive | Potency [2]: inactive | Potency [3]: inactive | Potency [4]: inactive

CCCCCCCC(=O)OCCCCCC
Potency [1]: inactive | Potency [2]: inactive | Potency [3]: inactive | Potency [4]: inactive

C[C@]12CCC(=O)C=C1CC[C@@H]1[C@@H]2[C@@H](O)C[C@@]2(C)[C@H]1CC[C@]2(O)C(=O)COC(=O)CCC(=O)O
Potency [1]: inactive | Potency [2]: inactive | Potency [3]: inactive | Potency [4]: inactive

CCC(C)c1nccnc1OC (stereo not given)
Potency [1]: inactive | Potency [2]: inactive | Potency [3]: inactive | Potency [4]: inactive

CCN(CC)C(=O)C1CN2CCc3cc(OC)c(OC)cc3C2CC1OC(C)=O (stereo not given)
Potency [1]: inactive | Potency [2]: inactive | Potency [3]: inactive | Potency [4]: inactive

Nc1ccc(N)c(Cl)c1
Potency [1]: 8.92 µM (active) and 22.4 µM (active) | Potency [2]: 8.92 µM (active) and 8.94 µM (active) | Potency [3]: 5.63 µM (active) and 10 µM (active) | Potency [4]: inactive

O=C(O)CN(CCN(CC(=O)O)CC(=O)O)CCN(CC(=O)O)CC(=O)O
activity, negative = inhibition [1]: 0.969% [at 23.6 µM] | activity change, negative = inhibition [2]: 0.748% [at 23.6 µM] | activity change, negative = inhibition [3]: 7.05% [at 23.8 µM] | activity change, negative = inhibition [4]: 0% [at 23.6 µM]

CN1CCCN(C(c2ccccc2)c2ccc(Cl)cc2)CC1 (stereo not given)
Potency [1]: inactive | Potency [2]: inactive | Potency [3]: inactive | Potency [4]: inactive

NC[C@H](O)c1ccc(O)c(O)c1
Potency [1]: inactive | Potency [2]: inactive | Potency [3]: inactive | Potency [4]: inactive

C=CC(=O)OCCCCCCCC
Potency [1]: inactive | Potency [2]: inactive | Potency [3]: inactive | Potency [4]: inactive

CC(C)(C)c1nnc(NS(=O)(=O)c2ccccc2)s1
Potency [1]: inactive | Potency [2]: inactive | Potency [3]: inactive | Potency [4]: inactive

O[C@@H](c1cc(C(F)(F)F)nc2c(C(F)(F)F)cccc12)[C@H]1CCCCN1
Potency [1]: inactive | Potency [2]: inactive | Potency [3]: inactive | Potency [4]: inactive

CCCCCCCCCCC(CO)CCCCCCCC (stereo not given)
Potency [1]: inactive | Potency [2]: inactive | Potency [3]: inactive | Potency [4]: inactive

CN1CCN(CCCN2c3ccccc3Sc3ccc(Cl)cc32)CC1
Potency [1]: inactive | Potency [2]: inactive | Potency [3]: inactive | Potency [4]: inactive

OC[C@H]1O[C@@H]2O[C@H]3[C@H](O)[C@@H](O)[C@@H](O[C@H]4[C@H](O)[C@@H](O)[C@@H](O[C@H]5[C@H](O)[C@@H](O)[C@@H](O[C@H]6[C@H](O)[C@@H](O)[C@@H](O[C@H]7[C@H](O)[C@@H](O)[C@@H](O[C@H]8[C@H](O)[C@@H](O)[C@@H](O[C@H]1[C@H](O)[C@H]2O)O[C@@H]8CO)O[C@@H]7CO)O[C@@H]6CO)O[C@@H]5CO)O[C@@H]4CO)O[C@@H]3CO
Potency [1]: inactive | Potency [2]: inactive | Potency [3]: inactive | Potency [4]: inactive

O=C(O)CCCc1c[nH]c2ccccc12
Potency [1]: inactive | Potency [2]: inactive | Potency [3]: inactive | Potency [4]: inactive

COc1cc(CNC(=O)CCCC/C=C/C(C)C)ccc1O
Potency [1]: inactive | Potency [2]: inactive | Potency [3]: inactive | Potency [4]: inactive

C=COC(=O)C(C)(CC)CCC(C)C (stereo not given)
Potency [1]: inactive | Potency [2]: inactive | Potency [3]: inactive | Potency [4]: inactive

CC1(C)CC(N=C=O)CC(C)(CN=C=O)C1 (stereo not given)
Potency [1]: inactive | Potency [2]: inactive | Potency [3]: inactive | Potency [4]: inactive

CCCCCC(CO)CCC (stereo not given)
Potency [1]: inactive | Potency [2]: inactive | Potency [3]: inactive | Potency [4]: inactive

O=[N+]([O-])C(CO)(CO)CO
Potency [1]: inactive | Potency [2]: inactive | Potency [3]: inactive | Potency [4]: inactive

O=S(=O)(O)CO
Potency [1]: inactive | Potency [2]: inactive | Potency [3]: inactive | Potency [4]: inactive

O=C(OCc1ccccc1)c1ccccc1O
Potency [1]: inactive | Potency [2]: inactive | Potency [3]: inactive | Potency [4]: inactive

CCCCCCCC/C=C\CCCCCCCC(=O)NCc1ccc(O)c(OC)c1
Potency [1]: inactive | Potency [2]: inactive | Potency [3]: inactive | Potency [4]: inactive

CC(=O)c1ccc2ccccc2c1
Potency [1]: inactive | Potency [2]: inactive | Potency [3]: inactive | Potency [4]: inactive

Cc1[nH]c(C)c(Cl)c(=O)c1Cl
activity, negative = inhibition [1]: 1.65% [at 23.6 µM] | activity change, negative = inhibition [2]: -0.693% [at 23.6 µM] | activity change, negative = inhibition [3]: -0.55% [at 23.8 µM] | activity change, negative = inhibition [4]: -0.336% [at 23.6 µM]

C[C@@H]1CN(c2c(F)c(N)c3c(=O)c(C(=O)O)cn(C4CC4)c3c2F)C[C@H](C)N1
activity, negative = inhibition [1]: 1.94% [at 23.6 µM] | activity change, negative = inhibition [2]: -2.1% [at 23.6 µM] | activity change, negative = inhibition [3]: -0.604% [at 23.8 µM] | activity change, negative = inhibition [4]: 0.841% [at 23.6 µM]

CC(NN)c1ccccc1 (stereo not given)
activity, negative = inhibition [1]: 1.5% [at 23.6 µM] | activity change, negative = inhibition [2]: 0.277% [at 23.6 µM] | activity change, negative = inhibition [3]: 0.294% [at 23.8 µM] | activity change, negative = inhibition [4]: 1.27% [at 23.6 µM]

CC(=O)/C(C)=C/C1C(C)=CCCC1(C)C (stereo not given)
Potency [1]: inactive | Potency [2]: inactive | Potency [3]: inactive | Potency [4]: inactive

CC(=O)OCc1ccccc1
Potency [1]: inactive | Potency [2]: inactive | Potency [3]: inactive | Potency [4]: inactive

CCCCSCCCC
Potency [1]: inactive | Potency [2]: inactive | Potency [3]: inactive | Potency [4]: inactive

C=CC(=O)NCOCCCC
Potency [1]: inactive | Potency [2]: inactive | Potency [3]: inactive | Potency [4]: inactive

CCOc1ccc(NC(C)=O)cc1
Potency [1]: inactive | Potency [2]: inactive | Potency [3]: inactive | Potency [4]: inactive

Clc1cc(Cl)c(Cl)c(Cl)c1Cl
Potency [1]: inactive | Potency [2]: inactive | Potency [3]: inactive | Potency [4]: inactive

c1ccc2[nH]c(-c3cscn3)nc2c1
Potency [1]: inactive | Potency [2]: inactive | Potency [3]: inactive | Potency [4]: inactive

COC(=O)c1ccc([N+](=O)[O-])cc1
Potency [1]: inactive | Potency [2]: inactive | Potency [3]: inactive | Potency [4]: inactive

COC(=O)NN
Potency [1]: inactive | Potency [2]: inactive | Potency [3]: inactive | Potency [4]: inactive

C=CCCCCCCCC
Potency [1]: inactive | Potency [2]: inactive | Potency [3]: inactive | Potency [4]: inactive

CN1CCC[C@@H]1Cc1c[nH]c2ccc(CCS(=O)(=O)c3ccccc3)cc12
Potency [1]: inactive | Potency [2]: inactive | Potency [3]: inactive | Potency [4]: inactive

Nc1cc([N+](=O)[O-])ccc1O
Potency [1]: inactive | Potency [2]: inactive | Potency [3]: inactive | Potency [4]: inactive
